High-throughput results: PubChem, Broad Institute
An excerpt weighted towards active compounds, which were near 3.4% of everything screened.
Ecoli rRNA inh: selective bacterial rRNA inhibition in E. coli; AID 720706; 1.6% of 350,000 active; E. coli WT GFP vs humanized-ribosome RFP mutants, fluorescence, 24 h; stronger effect = lower value; DMSO median 0, no signal -100; GFP signal change (wild-type ribosome), % (no concentration beside the values);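 active means significant combined selectivity score with lowered wild-type GFP, culture density cut under 30%, mutant RFP and density less affected; inactive means any of these conditions unmet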
EWS-Fli block: blocks EWS/Fli oncoprotein-driven transcription; A673 NR0B1-luciferase reporter, viability-normalised; inhibition, % at 12.6 µM; 0.67% of 350,000 active; AID 651661;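 active means mean inhibition of at least 50% after viability correction, with every replicate also passing that limit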;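 further: firefly luciferase signal divided by Alamar Blue viability fluorescence both relative to DMSO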
PGC1a acetyl inh: modulators of PGC1a acetylation. U2OS PGC1a acetylation, AlphaScreen anti-acetyl-lysine; with virally co-expressed GCN5 acetyltransferase. inhibition, % at 15.6 µM. 0.17% of 350,000 active;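 active means every replicate shows inhibition of at least 40%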;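 further: 0% = neutral control wells and 100% = positive control wells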
SIRT5 block: inhibitors of human sirtuin-5 desuccinylase | Q9NXA8 | Purified SirT5, succinyl-peptide AMC, trypsin-coupled fluorescence | inhibition, % at 15 µM | 1.1% of 330,000 active; in the data active means inhibition above about 15%
Target sequence (Q9NXA8 whole entry, looked up): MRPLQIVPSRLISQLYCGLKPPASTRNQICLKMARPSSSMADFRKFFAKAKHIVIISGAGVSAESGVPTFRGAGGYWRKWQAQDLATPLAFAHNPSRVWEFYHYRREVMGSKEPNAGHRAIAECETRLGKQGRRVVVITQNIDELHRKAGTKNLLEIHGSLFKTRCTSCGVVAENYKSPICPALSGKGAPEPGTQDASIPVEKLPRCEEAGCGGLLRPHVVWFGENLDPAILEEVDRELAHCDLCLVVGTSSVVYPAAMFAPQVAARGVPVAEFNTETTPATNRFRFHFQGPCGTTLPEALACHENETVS
PAX8 reporter: PAX8 transcriptional activity inhibition. RMG-I TPO-luciferase reporter, SteadyGlo, 24 h. inhibition, % at 12.6 µM. AID 652154. 1.2% of 360,000 active;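 active means mean replicate inhibition at least 60% with every replicate also reaching 60%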;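 further: luciferase light reporting Pax8 driven TPO promoter activity; plate controls were median of neutral control wells for no effect and mitoxantrone controls for full effect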
LGR2 antag: blocks bursicon-induced cAMP signaling via Drosophila LGR2; 0.35% of 380,000 active; inhibition, % at 9.99 µM; HEK293 LGR2, CRE-luciferase, bursicon-stimulated, 4 h;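 active means drop in luminescence signal, shown as inhibition above about 50% in the replicate tests, limit read from the data, passing the limit was not always enough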;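 further: agonist challenge used bursicon conditioned medium at about half maximal strength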
* marks the source's active call; other numbers are inactive results; ! = repeats disagree.

What do the screens show for `O=C(NNC(=O)c1ccccc1O)c1ccc(-c2ccc([N+](=O)[O-])cc2)o1`?
Ecoli rRNA inh: -24.5*; EWS-Fli block: -25.0; SIRT5 block: -1.1; PAX8 reporter: 9.0; LGR2 antag: -8.1

What do the screens show for `CS(=O)(=O)Nc1ccc2c(c1)[C@@H]1C[C@H](CC(=O)NCc3ccccc3)O[C@H](CO)[C@@H]1O2`?
Ecoli rRNA inh: 2.0; EWS-Fli block: -4.7; PGC1a acetyl inh: -1.3; SIRT5 block: 1.4; PAX8 reporter: -7.1; LGR2 antag: 7.9

What do the screens show for `COc1ccc(NC(=O)Nc2ccc3c(c2)CC(=O)N([C@@H](C)CO)C[C@H](C)[C@@H](CN(C)Cc2ccc(Oc4ccccc4)cc2)O3)cc1`?
Ecoli rRNA inh: 4.0; EWS-Fli block: -9.3; PGC1a acetyl inh: 1.2; SIRT5 block: 22.8*; PAX8 reporter: 23.5; LGR2 antag: 21.6

What do the screens show for `OC(c1ccccc1)(c1nc(-c2cc3ccccc3o2)cs1)C(F)(F)F` (centres undefined)?
Ecoli rRNA inh: -37.7*; EWS-Fli block: 2.5; PGC1a acetyl inh: -5.2; SIRT5 block: 0.3; PAX8 reporter: -9.8; LGR2 antag: 10.4

Results for Cc1ccc(C(=O)N(Cc2nc(-c3ccc(C)cc3)no2)C(C)C)cc1 ?
Ecoli rRNA inh: 11.0; EWS-Fli block: 6.0; PGC1a acetyl inh: 3.4; SIRT5 block: 16.8*; PAX8 reporter: 28.4; LGR2 antag: 8.6

What do the screens show for `O=C(NCc1ccc2c(c1)OCO2)C(=O)NCC1OCCN1S(=O)(=O)c1ccc(Cl)cc1` (centres undefined)?
Ecoli rRNA inh: 11.1; EWS-Fli block: -2.4; PGC1a acetyl inh: -4.3; SIRT5 block: 22.2*; PAX8 reporter: 5.3; LGR2 antag: -6.1

What do the screens show for `C[C@H](CO)N1C[C@H](C)[C@H](CN(C)Cc2ccc(Cl)c(Cl)c2)Oc2ccc(NS(=O)(=O)c3ccc(Cl)cc3)cc2C1=O`?
Ecoli rRNA inh: 1.9; EWS-Fli block: 8.9; PGC1a acetyl inh: 1.4; SIRT5 block: 8.1; PAX8 reporter: 7.6; LGR2 antag: -3.6

Results for CCC(=O)N1CC2(C1)CN(C(=O)CN1CCOCC1)[C@H](CO)c1c2c2ccc(OC)cc2n1C ?
Ecoli rRNA inh: 2.3; EWS-Fli block: -7.4; PGC1a acetyl inh: 9.6; SIRT5 block: -4.8; PAX8 reporter: -6.9; LGR2 antag: -3.7

How did Cc1ccc(CNC(=O)C2CCCN(S(=O)(=O)N3CC(C)CC(C)C3)C2)cc1 (centres undefined) do in these assays?
Ecoli rRNA inh: 9.1; PGC1a acetyl inh: 6.2; SIRT5 block: 19.8*; PAX8 reporter: 5.1; LGR2 antag: -15.5

Results for Oc1cccc(/C=N/Nc2cccc3cccnc23)c1 ?
Ecoli rRNA inh: -35.0*; EWS-Fli block: -56.7; PGC1a acetyl inh: 27.0; SIRT5 block: -0.6; PAX8 reporter: -84.1; LGR2 antag: -16.1

How did CN(C)CC(=O)Nc1ccc2c(c1)[C@@H]1C[C@@H](CC(=O)NCc3ccc(Cl)cc3)O[C@H](CO)[C@@H]1O2 do in these assays?
Ecoli rRNA inh: -0.1; EWS-Fli block: -2.2; PGC1a acetyl inh: -21.3; SIRT5 block: -1.7; LGR2 antag: -16.2

How did COc1ccc(C(=O)Nc2ccccc2C(=O)O)cc1NC(=O)C(c1ccccc1)c1ccccc1 do in these assays?
Ecoli rRNA inh: -35.8*; EWS-Fli block: -9.9; SIRT5 block: 6.6; PAX8 reporter: -34.1; LGR2 antag: -12.9

Results for C[C@@H]1CN([C@H](C)CO)S(=O)(=O)c2ccc(C#Cc3ccncc3)cc2O[C@H]1CN(C)S(=O)(=O)c1ccc(F)cc1 ?
Ecoli rRNA inh: -2.5; EWS-Fli block: inconclusive; PGC1a acetyl inh: 12.9; SIRT5 block: 1.8; LGR2 antag: 9.2

Results for C[C@H](CO)N1C[C@H](C)[C@@H](CN(C)CC2CCCCC2)Oc2c(NC(=O)Cc3cn(C)c4ccccc34)cccc2C1=O ?
Ecoli rRNA inh: 0.4

How did O=C(NC1CC1)c1ccc2c(c1)C1C3CCC(C3)C1C(c1ccccc1)N2 (centres undefined) do in these assays?
Ecoli rRNA inh: -17.9; EWS-Fli block: -2.7; SIRT5 block: -1.3; PAX8 reporter: 115.3*; LGR2 antag: 36.4
